# According to PubChem BioAssay:
# Calls of active or inactive are those of the source.
# How the values were obtained:
# [1] = tested on: PRMT1 (protein arginine N-methyltransferase 1); assay: PRMT1 binders on small-molecule microarrays, primary screen, biochemical, small-molecule microarray, 635 nm fluorescence (AID 1088); conditions: small-molecule microarray binding, higher = more signal;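 further: binding of Prmt1 protein to compounds spotted on small-molecule microarray slides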
# [2] = yeast growth modulation, basal conditions, primary screen, YJM789 clinical isolate, OD600, 24 h (AID 1089);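 further: growth of clinical yeast isolate S. cerevisiae YJM 789 seeded 1000 cells per well; test concentration not given here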; conditions: S. cerevisiae YJM789 growth, higher = more signal, called active from +8 up or from −8 down
# [3] = fission yeast growth modulation, primary screen, strain 972, OD600, 24 h, no modulator (AID 1090);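 further: basal condition with compound alone and no growth modifier present; test concentration not given here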; conditions: S. pombe 972 growth, higher = more signal, called active from +8 up or from −8 down
# [4] = S. cerevisiae growth modulation with rapamycin, primary screen, strain BY4716, OD600, 96 h (AID 1091); conditions: higher = more signal, called active from +8 up or from −8 down; further: test concentration not given here
# [5] = molecular target: Torsin-1A-interacting protein 2 (Homo sapiens) (UniProt Q8NFQ8); assay: LULL1 binders on small-molecule microarray, primary screen, cell lysate, human LULL1 lysate, 635/667 nm fluorescence (AID 1092); conditions: hLULL1 lysate binding, 635 nm fluorescence, higher = more signal;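 further: probe is lysate of COS7 cells overexpressing human LULL1; score merges per-feature 667 nm fluorescence with signal-to-noise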
# Sequence of Torsin-1A-interacting protein 2 (Homo sapiens) (Q8NFQ8 whole entry, looked up): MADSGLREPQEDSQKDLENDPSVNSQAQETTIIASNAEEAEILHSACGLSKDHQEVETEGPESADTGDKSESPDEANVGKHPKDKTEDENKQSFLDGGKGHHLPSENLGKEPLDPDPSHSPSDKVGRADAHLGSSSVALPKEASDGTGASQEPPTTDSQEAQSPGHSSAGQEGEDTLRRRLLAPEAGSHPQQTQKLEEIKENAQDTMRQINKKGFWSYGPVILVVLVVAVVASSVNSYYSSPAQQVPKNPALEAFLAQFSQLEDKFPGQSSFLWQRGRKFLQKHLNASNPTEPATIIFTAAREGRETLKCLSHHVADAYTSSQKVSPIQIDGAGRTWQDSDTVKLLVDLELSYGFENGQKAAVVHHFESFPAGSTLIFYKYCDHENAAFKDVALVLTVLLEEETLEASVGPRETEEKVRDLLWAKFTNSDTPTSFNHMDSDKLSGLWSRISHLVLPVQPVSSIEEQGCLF
# [6] = E. coli growth modulation, two-sided OD650, primary screen, E. coli filamentation project, strain DRC41, 24 h (AID 1093); conditions: OD650, 24 h, higher = more signal, called active from +8 up or from −8 down;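 further: MC1000 strain lacking acrAB efflux and sulA so SOS filamentation is blocked; test concentration not given here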
# [7] = small-molecule microarray binders of probe aLefty2, primary screen, biochemical, biotinylated probe, 635/667 nm fluorescence (AID 1094); conditions: higher = more signal;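 further: score merges spot fluorescence near 667 nm with spot signal-to-noise ratio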
# [8] = tested on: Noggin (protein binding on small-molecule microarray); assay: Noggin binders on small-molecule microarray, primary screen, biochemical, 635/667 nm fluorescence (AID 1095); conditions: 635 nm fluorescence, higher = more signal;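 further: score merges 667 nm feature fluorescence with signal to noise over triplicate slides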
# [9] = molecular target: Neurogenic locus notch homolog protein 3 (Homo sapiens) (UniProt Q9UM47); assay: NOTCH3 binders on small-molecule microarray, primary screen, biochemical, 635/667 nm fluorescence (AID 1096); conditions: NOTCH3 binding, 635 nm fluorescence, higher = more signal
# Sequence of Neurogenic locus notch homolog protein 3 (Homo sapiens) (Q9UM47 whole entry, looked up): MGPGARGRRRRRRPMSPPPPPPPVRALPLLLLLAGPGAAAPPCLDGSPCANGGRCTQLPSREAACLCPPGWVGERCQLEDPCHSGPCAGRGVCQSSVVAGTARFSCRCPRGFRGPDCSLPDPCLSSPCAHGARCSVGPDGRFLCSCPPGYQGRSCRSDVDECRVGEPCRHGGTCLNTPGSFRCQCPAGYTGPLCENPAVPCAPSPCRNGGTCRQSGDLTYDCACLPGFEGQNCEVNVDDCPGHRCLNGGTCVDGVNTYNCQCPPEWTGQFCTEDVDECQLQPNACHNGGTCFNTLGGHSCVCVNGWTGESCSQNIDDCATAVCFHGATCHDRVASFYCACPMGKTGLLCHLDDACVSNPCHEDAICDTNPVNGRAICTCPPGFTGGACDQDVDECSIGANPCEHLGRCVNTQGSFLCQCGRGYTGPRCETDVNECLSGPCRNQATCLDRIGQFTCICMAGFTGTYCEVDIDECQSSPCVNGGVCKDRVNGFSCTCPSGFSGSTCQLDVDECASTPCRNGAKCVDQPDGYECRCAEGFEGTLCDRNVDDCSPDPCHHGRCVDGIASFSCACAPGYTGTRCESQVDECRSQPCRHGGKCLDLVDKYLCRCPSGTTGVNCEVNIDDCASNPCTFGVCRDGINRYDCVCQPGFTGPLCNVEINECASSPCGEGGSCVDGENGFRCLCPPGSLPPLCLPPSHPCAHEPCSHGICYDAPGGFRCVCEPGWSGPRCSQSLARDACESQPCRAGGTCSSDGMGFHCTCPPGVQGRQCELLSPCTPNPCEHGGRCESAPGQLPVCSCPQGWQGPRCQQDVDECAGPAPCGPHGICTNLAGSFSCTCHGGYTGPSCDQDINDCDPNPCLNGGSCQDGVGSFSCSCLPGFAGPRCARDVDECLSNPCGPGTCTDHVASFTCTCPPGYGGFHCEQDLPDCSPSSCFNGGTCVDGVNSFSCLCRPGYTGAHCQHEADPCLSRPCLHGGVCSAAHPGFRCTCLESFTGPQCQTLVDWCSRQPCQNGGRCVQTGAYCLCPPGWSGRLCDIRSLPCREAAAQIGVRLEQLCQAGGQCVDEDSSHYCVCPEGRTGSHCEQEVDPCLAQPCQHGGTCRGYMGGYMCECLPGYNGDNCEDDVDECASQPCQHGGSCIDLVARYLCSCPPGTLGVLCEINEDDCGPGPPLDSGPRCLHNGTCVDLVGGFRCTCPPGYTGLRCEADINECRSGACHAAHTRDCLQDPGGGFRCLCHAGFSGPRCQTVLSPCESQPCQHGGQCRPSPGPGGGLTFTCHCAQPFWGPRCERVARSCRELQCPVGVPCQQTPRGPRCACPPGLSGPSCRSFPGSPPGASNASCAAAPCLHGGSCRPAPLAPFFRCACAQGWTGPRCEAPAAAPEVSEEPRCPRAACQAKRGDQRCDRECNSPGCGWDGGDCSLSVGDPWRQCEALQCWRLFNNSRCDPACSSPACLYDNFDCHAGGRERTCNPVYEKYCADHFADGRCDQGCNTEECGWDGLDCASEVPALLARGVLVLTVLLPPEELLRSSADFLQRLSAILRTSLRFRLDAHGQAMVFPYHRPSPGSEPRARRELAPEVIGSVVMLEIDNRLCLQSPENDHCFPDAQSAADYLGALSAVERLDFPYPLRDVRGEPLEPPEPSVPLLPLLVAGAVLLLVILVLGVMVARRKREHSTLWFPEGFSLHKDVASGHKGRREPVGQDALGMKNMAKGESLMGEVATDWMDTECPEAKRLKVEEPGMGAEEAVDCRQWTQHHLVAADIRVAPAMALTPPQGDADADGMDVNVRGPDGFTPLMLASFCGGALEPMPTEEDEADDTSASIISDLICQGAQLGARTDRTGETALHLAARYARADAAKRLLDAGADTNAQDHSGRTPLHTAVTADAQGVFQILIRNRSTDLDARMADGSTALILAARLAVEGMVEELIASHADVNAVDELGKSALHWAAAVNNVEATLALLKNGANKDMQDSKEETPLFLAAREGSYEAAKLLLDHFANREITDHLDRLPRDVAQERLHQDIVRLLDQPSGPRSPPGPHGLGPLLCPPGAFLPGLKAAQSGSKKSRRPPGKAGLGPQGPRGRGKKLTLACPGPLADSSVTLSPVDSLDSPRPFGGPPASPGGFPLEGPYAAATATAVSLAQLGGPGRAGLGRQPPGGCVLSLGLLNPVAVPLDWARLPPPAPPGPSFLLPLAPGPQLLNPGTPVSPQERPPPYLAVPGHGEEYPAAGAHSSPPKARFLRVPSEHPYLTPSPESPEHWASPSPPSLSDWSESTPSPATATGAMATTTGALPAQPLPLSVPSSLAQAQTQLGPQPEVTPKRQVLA
# [10] = small-molecule microarray binders of probe aEGFR, primary screen, biochemical, biotinylated probe, 635/667 nm fluorescence (AID 1097); conditions: higher = more signal;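 further: probe is a biotinylated anti-EGFR antibody binding compounds printed on slides; score combines fluorescence near 667 nm and signal to noise of each spot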
# [11] = tested on: Plasmodium falciparum Sir2 (PF13_0152, Sir2A); assay: pfSir2 binders on small-molecule microarrays, primary screen, biochemical, small-molecule microarray, 635 nm fluorescence (AID 1098); conditions: small-molecule microarray binding, fluorescence 635 nm; higher = more signal;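 further: score merges spot fluorescence intensity with its signal-to-noise ratio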
# [12] = small-molecule microarray binders of probe aDKK1, primary screen, biochemical, biotinylated probe, 635/667 nm fluorescence (AID 1099); conditions: higher = more signal;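 further: score merges 667nm spot fluorescence with signal to noise across triplicate slides; reference of the scale not given here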
# [13] = small-molecule microarray binders of probe aCHRDL2, primary screen, biochemical, biotinylated probe, 635/667 nm fluorescence (AID 1100); conditions: higher = more signal
# [14] = splicing luciferase reporter signal modulators, primary screen, spliceosome inhibition project, cell-based, HEK293, splice +/- reporter (AID 1101); conditions: luminescence, 24 h, higher = more signal, called active from +8 up or from −8 down;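 further: HEK293 cells carrying a splicing-competent luciferase reporter gene; test concentration not given here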
# [15] = molecular target: Fibroblast growth factor 10 (Homo sapiens) (UniProt O15520); assay: FGF10 binders on small-molecule microarrays, primary screen, biochemical, small-molecule microarray, 635 nm fluorescence (AID 1102); conditions: FGF10 binding, fluorescence 635 nm, higher = more signal
# Sequence of Fibroblast growth factor 10 (Homo sapiens) (O15520 whole entry, looked up): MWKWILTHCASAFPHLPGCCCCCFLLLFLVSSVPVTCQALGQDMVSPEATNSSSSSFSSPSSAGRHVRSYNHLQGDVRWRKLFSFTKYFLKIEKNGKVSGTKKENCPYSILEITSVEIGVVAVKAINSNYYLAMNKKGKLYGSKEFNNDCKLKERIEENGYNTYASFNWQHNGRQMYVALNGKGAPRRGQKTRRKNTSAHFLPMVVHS
# [16] = tested on: glycogen synthase kinase-3 (GSK3A per assay name; protocol says GSK3B); assay: GSK3 binders on small-molecule microarrays, primary screen, biochemical, small-molecule microarray, 635 nm fluorescence, GSK3A (AID 1103); conditions: small-molecule microarray binding, fluorescence 635 nm; higher = more signal; further: the record names both GSK3A and GSK3B
# [17] = molecular target: Epidermal growth factor receptor (Homo sapiens) (UniProt P00533); assay: EGFR binders on small-molecule microarrays, primary screen, biochemical, small-molecule microarray, 635 nm fluorescence (AID 1104); conditions: EGFR binding, higher = more signal;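 further: score merges 667 nm emission intensity with spot signal to noise over triplicate slides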
# Sequence of Epidermal growth factor receptor (Homo sapiens) (P00533 whole entry, looked up): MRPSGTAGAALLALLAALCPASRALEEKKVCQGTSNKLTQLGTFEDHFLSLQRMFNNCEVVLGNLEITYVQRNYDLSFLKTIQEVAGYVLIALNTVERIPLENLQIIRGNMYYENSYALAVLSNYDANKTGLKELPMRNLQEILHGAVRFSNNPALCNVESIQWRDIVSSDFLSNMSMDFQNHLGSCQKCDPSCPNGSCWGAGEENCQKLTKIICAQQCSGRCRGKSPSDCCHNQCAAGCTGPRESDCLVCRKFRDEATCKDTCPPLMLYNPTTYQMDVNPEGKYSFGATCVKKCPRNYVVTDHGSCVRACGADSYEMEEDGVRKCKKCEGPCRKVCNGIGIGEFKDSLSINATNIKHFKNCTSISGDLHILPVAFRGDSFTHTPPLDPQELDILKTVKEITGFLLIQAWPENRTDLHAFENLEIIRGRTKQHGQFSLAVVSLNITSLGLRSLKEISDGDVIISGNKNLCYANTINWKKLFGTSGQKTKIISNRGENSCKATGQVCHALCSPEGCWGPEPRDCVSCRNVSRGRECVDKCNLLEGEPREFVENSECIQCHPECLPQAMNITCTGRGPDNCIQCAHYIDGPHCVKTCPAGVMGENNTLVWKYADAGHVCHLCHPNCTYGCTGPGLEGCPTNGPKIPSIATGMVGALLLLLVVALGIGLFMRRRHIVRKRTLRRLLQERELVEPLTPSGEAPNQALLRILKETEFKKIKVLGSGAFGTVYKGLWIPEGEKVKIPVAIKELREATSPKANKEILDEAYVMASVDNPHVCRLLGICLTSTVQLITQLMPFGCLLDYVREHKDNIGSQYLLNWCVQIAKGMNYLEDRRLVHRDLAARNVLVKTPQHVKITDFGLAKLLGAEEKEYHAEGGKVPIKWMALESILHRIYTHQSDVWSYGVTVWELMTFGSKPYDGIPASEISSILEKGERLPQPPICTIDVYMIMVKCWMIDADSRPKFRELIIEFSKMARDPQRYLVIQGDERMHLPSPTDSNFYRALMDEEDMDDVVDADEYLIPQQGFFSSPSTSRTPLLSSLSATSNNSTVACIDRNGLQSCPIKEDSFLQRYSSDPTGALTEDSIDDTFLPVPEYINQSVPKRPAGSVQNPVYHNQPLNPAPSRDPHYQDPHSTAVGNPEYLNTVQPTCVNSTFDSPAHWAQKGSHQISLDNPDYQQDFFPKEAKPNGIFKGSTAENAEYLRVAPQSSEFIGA
# [18] = molecular target: Follistatin-related protein 3 (Homo sapiens) (UniProt O95633); assay: FSTL3 binders on small-molecule microarrays, primary screen, biochemical, small-molecule microarray, 635 nm fluorescence (AID 1105); conditions: FSTL3 binding, higher = more signal;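 further: score merges emission near 667 nm and signal to noise per printed spot across three slides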
# Sequence of Follistatin-related protein 3 (Homo sapiens) (O95633 whole entry, looked up): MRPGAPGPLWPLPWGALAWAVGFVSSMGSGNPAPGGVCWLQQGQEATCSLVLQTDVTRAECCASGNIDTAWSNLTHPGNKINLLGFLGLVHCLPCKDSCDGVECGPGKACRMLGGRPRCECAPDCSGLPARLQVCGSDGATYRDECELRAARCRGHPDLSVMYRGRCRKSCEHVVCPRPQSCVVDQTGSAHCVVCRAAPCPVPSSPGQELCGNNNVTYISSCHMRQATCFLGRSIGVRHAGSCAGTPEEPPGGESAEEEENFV
# [19] = molecular target: Dickkopf-related protein 1 (Homo sapiens) (UniProt O94907); assay: DKK1 binders on small-molecule microarrays, primary screen, biochemical, small-molecule microarray, 635 nm fluorescence scan (AID 1106); conditions: DKK1 binding, higher = more signal;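 further: score merges emission near 667 nm with signal to noise over three replicate slides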
# Sequence of Dickkopf-related protein 1 (Homo sapiens) (O94907 whole entry, looked up): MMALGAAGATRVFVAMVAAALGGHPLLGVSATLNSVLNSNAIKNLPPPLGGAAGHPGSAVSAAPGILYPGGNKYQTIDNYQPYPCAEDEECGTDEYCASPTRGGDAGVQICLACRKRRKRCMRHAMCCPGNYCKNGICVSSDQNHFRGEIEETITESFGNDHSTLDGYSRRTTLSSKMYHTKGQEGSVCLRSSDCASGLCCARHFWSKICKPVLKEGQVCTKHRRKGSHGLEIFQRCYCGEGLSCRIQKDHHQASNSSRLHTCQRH
# [20] = tested on: Inhibin beta A chain (activin A); assay: INHBA (activin A) binders on microarrays, primary screen, biochemical, small-molecule microarray, 635 nm fluorescence scan (AID 1107); conditions: small-molecule microarray binding, higher = more signal;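 further: mouse activin A protein probed at 4.33 µg/mL on printed slides; score merges bound-protein fluorescence near 667 nm with spot signal-to-noise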
Compound,composite z-score [1],z-score [2],z-score [3],z-score [4],composite z-score [5],z-score [6],composite z-score [7],composite z-score [8],composite z-score [9],composite z-score [10],composite z-score [11],composite z-score [12],composite z-score [13],z-score [14],composite z-score [15],composite z-score [16],composite z-score [17],composite z-score [18],composite z-score [19],composite z-score [20]
CC(=O)c1ccc(C(O)C2C=CC3C(=O)N(C)C(=O)C3N2NC(=O)OC(C)(C)C)cc1 (stereo not given),1.54,0.269 (inactive),1.08 (inactive),1.59 (inactive),3.47,-1.24 (inactive),0.236,-0.465,1.11,0.357,1.44,0.86,0.948,1.66 (inactive),1.17,0.944,-0.499,0.425,-0.698,-0.149
COC(=O)[C@@]1(Cc2ccc(F)cc2)[C@H]2c3cc(C(=O)N(C)C)n(CCO)c3C[C@H]2CN1C(=O)c1ccccc1,0.0788,-1.48 (inactive),0.766 (inactive),-0.618 (inactive),2.89,-0.28 (inactive),0.0423,-0.515,-0.562,-0.0271,1.56,0.453,0.361,-0.773 (inactive),0.721,-0.532,-0.537,-0.918,-0.764,0.495
COc1ccc(C(O)C2C=CC3C(=O)N(C)C(=O)C3N2Nc2ccc([N+](=O)[O-])cc2[N+](=O)[O-])cc1OCc1ccccc1 (stereo not given),1.35,0.932 (inactive),1.01 (inactive),0.839 (inactive),2.96,-0.636 (inactive),0.468,0.0404,1.06,0.349,0.994,1.23,1.24,1.16 (inactive),0.895,0.858,0.0333,0.84,-0.508,0.718
[N-]=[N+]=NCc1ccccc1C[C@@]1(C(=O)O)N=C(c2ccc(OCCCO)cc2)O[C@@H]1c1ccccc1CN=[N+]=[N-],1.28,-1.5 (inactive),-3.13 (inactive),-1.55 (inactive),1.59,0.345 (inactive),0.0829,0.34,0.679,0.0264,0.705,0.317,0.779,-0.806 (inactive),1.15,0.577,-0.227,0.814,0.31,0.69
O=C1O[C@H](c2ccccc2)[C@H](c2ccccc2)N2[C@H]1[C@@H](C(=O)NC[C@H](O)c1ccccc1)[C@]1(C(=O)Nc3ccc(C#CCCO)cc31)[C@H]2c1ccccc1OCCO,1.54,1.14 (inactive),-2.23 (inactive),3.41 (inactive),2.22,1.19 (inactive),-0.0499,0.795,0.325,-0.139,1.51,-0.232,0.558,0.0927 (inactive),0.458,-0.495,-0.297,0.577,-0.515,0.205
